Out of some 340,000 compounds screened, about 12,000 (3.5%) were called active. Roughly 18% stayed inconclusive and do not appear here. What follows is part of a selection rich in actives, with near analogues and random picks from the rest. Where a call stands in place of a potency, no number is given. A number with no mark means an inactive call. Calls follow the shape of the dose curve; as a rule, active = well fitted inhibition curve with a large enough effect; inconclusive = small, poorly fitted or top-dose-only effect, or another doubt; inactive = no such curve, though single readings can be large or run the other way.
assay: qHTS Assay for Inhibitors of Hepatitis C Virus (HCV); conditions: Huh7.5.1 HCVcc-Cre infection, luciferase reporter, 44 h; series mostly up to 41.8 µM
From the text: Hepatitis C virus (HCV) infects about 200 million people in the world. Many infected people progress to chronic liver disease including cirrhosis with a risk of developing liver cancer. To date, there is no effective vaccine for hepatitis C. Current therapy based on interferon is only effective in about half of the patients and is associated with significant adverse effects. The fraction of people with HCV who can complete a successful treatment is estimated to be no more than 10 percent. Recent development of direct-acting antivirals against HCV, such as protease and polymerase inhibitors, is promising but still requires combination with peginterferon and ribavirin for maximal efficacy. In addition, these agents are associated with high rate of resistance and many have significant side effects. Due to the lack of a culture system for infectious HCV, the search for new HCV drugs has been greatly hampered. […] High-throughput screening (HTS) with an infectious HCV system would cover the complete spectrum of potentially druggable targets in all stages of HCV lifecycle, and would have more biological relevance than other cell-based assays. Moreover, targeting several key processes in the viral life cycle may not only increase antiviral efficacy; more importantly, it may also reduce the capacity of the virus to develop resistance to the compound. The goal of this project is to identify novel HCV inhibitors as new therapies for hepatitis C, using a highly sensitive and specific assay platform which is based on a HCV infectious cell culture system established in the laboratory and adapted for high-throughput HCV drug screen. NIH Chemical Genomics Center [NCGC] NIH Molecular Libraries Probe Centers Network [MLPCN] MLPCN Grant: MH095511 Assay Submitter (PI): Jake Liang, NIDDK
The assay will start with plating 1,000 cells/well in 3 µL volume and culture for 4 h. Then 23 nL of compounds from the library collection will be added to each well, followed by adding 2.5 µL of HCVcc-Cre virus (~ 0.5 moi) and further cultured for 44 h before the luciferase assay. A volume of 4.5 µL luciferase substrates will be added to each well and the plates will be incubated at room temperature for 15 min. and then read for 15 sec. for the luciferase activity

**Q.** Which Potency does the source give for `Cc1nc(Cl)cc(N/N=C/c2ccccc2)n1` here?
**A.** Its Potency is “inactive”.

**Q.** Which Potency does the source give for `COc1ccc2c(CC(=O)NNC(=O)c3ccccc3F)coc2c1` here?
**A.** Its Potency is “inactive”.

**Q.** For `O=C(NCC1CCCO1)c1cc(-c2ccccc2)nc2ccccc12` (configuration not stated), which Potency is on record?
**A.** Its Potency is “inactive”.

**Q.** With `O=C(/C=C/c1ccco1)Nc1cccc(-c2nc3ccccc3[nH]2)c1` as the compound, how does the Potency read?
**A.** The Potency was “inactive”.

**Q.** With `CS(=O)(=O)c1ccc(C(=O)NNC(=O)c2cccs2)cc1` as the compound, how does the Potency read?
**A.** Its Potency is “inactive”.

**Q.** Which activity change, negative = inhibition does the source give for `CCNC(=O)N(CC)C[C@H]1N[C@@](CC)(C(=O)OC)[C@H]2C(=O)N(Cc3ccccc3)C(=O)[C@@H]12` here?
**A.** Its activity change, negative = inhibition is 23% [at 8.37 µM].

**Q.** For `Cc1nnc(NC(=O)/C=C/c2ccco2)s1`, which Potency is on record?
**A.** Its Potency is “inactive”.

**Q.** For `C#CCOCCOCCOCCNc1nc(N2CCN(C(=O)[C@H](CCCN=C(N)N)n3cc(C(N)[C@@H](C)CC)nn3)CC2)nc(N2CCN(C(=O)[C@H](CO)n3cc([C@@H](N)C(C)C)nn3)CC2)n1` (some centres not stated), which Potency is on record?
**A.** The Potency was “inactive”.

**Q.** For `Cc1noc(C)c1NC(=O)Nc1cccc2c1O[C@H](CN(C)C(=O)Nc1ccccc1)[C@@H](C)CN([C@H](C)CO)C2=O`, which Potency is on record?
**A.** The Potency was “inactive”.

**Q.** For `O=C(NNC(=O)c1cc(-c2ccccc2Cl)nc2ccccc12)c1csc(N2CCOCC2)n1`, which Potency is on record?
**A.** Its Potency is “inactive”.

**Q.** With `CCCn1c(C)cc(-c2csc(NC(=O)CCc3nc4ccccc4c(=O)[nH]3)n2)c1C` as the compound, how does the activity change, negative = inhibition read?
**A.** The activity change, negative = inhibition was -6.01% [at 8.37 µM].

**Q.** With `CCCn1c2ccccc2c2cnn(CC(=O)NCCCN3CCCCC3CC)c(=O)c21` (configuration not stated) as the compound, how does the Potency read?
**A.** The Potency was 11.2 µM (active).

**Q.** With `CC(C)(C)OC(=O)N(Cc1ccccc1)Cc1ccc(OCc2cccc(NC(=O)c3ccccc3)c2)cc1` as the compound, how does the activity change, negative = inhibition read?
**A.** Its activity change, negative = inhibition is -4.99% [at 8.37 µM].

**Q.** For `CC(C)(C)OC(=O)CNC(=O)c1[nH]cnc1C(=O)N[C@@H](CCCCN)C(=O)OC(C)(C)C`, which Potency is on record?
**A.** Its Potency is “inactive”.

**Q.** Which activity change, negative = inhibition does the source give for `C=CCOC(=O)N1CCC2CC1c1cc(-c3ccc(OC)cc3)ccc12` (configuration not stated) here?
**A.** The activity change, negative = inhibition was 2.52% [at 8.37 µM].

**Q.** Which Potency does the source give for `COc1ccc(CCNC(=O)COC(=O)c2ncc(Cl)c(Cl)c2Cl)cc1OC` here?
**A.** The Potency was “inactive”.

**Q.** With `O=c1oc2ccc(C#CC3(O)CCCCC3)cc2cc1-n1cc(-c2ccsc2)nn1` as the compound, how does the Potency read?
**A.** Its Potency is “inactive”.

**Q.** For `NC1=NOC(=O)C1C1CCCCC1` (configuration not stated), which Potency is on record?
**A.** Its Potency is “inactive”.

**Q.** With `O=C(Nc1cccc(Br)c1)C1CC(=O)N(C2CCCC2)C1` (configuration not stated) as the compound, how does the Potency read?
**A.** Its Potency is “inactive”.

**Q.** With `CN(C(=O)c1cccc(NC(=O)Cc2ccc(NC(=O)C3CCN(C(=O)C4CCCCC4)CC3)cc2)c1)C1CCC1` as the compound, how does the activity change, negative = inhibition read?
**A.** The activity change, negative = inhibition was -11.4% [at 8.37 µM].

**Q.** Which Potency does the source give for `CC(=O)c1ccc(S(=O)(=O)N2CCN(c3nc4c(C)c(C)ccc4cc3C#N)CC2)cc1` here?
**A.** The Potency was 10 µM (active).

**Q.** Which Potency does the source give for `OCCN1CCN(CCO)C1=S` here?
**A.** The Potency was “inactive”.

**Q.** For `CCCCCNC(=O)Cc1ccc(OC)cc1`, which Potency is on record?
**A.** Its Potency is “inactive”.

**Q.** With `Cc1cccc(C)c1Nc1nnc(SCC(=O)Nc2sccc2C#N)s1` as the compound, how does the Potency read?
**A.** The Potency was “inactive”.

**Q.** For `O=C(CNCc1cccs1)Nc1cc(S(=O)(=O)N2CCCC2)ccc1Cl`, which Potency is on record?
**A.** Its Potency is 10 µM (active).

**Q.** With `O=C(Nc1cc(S(=O)(=O)N2CCCCC2)ccc1Cl)C1COc2ccccc2O1` (configuration not stated) as the compound, how does the Potency read?
**A.** Its Potency is 11.2 µM (active).

**Q.** Which Potency does the source give for `Cc1ccc(C)c(-c2nnc(NC(=O)CS(=O)(=O)c3ccccc3)o2)c1` here?
**A.** Its Potency is “inactive”.

**Q.** For `CC1CCN(c2nc3c(c(=O)[nH]c(=O)n3C)n2CCCc2ccccc2)CC1`, which Potency is on record?
**A.** Its Potency is “inactive”.

**Q.** For `O=C1CCCCC1Sc1ccc(Cl)cc1[N+](=O)[O-]` (configuration not stated), which Potency is on record?
**A.** Its Potency is “inactive”.

**Q.** Which Potency does the source give for `CCOC(=O)CSc1nc2c(sc(=S)n2CCc2ccccc2)c(=O)n1Cc1ccco1` here?
**A.** Its Potency is 14.1 µM (active).

**Q.** With `CCCCNC(=O)CSc1nc2n[nH]c(C)c2c(=N)n1-c1cccc(Cl)c1C` as the compound, how does the Potency read?
**A.** The Potency was 15.8 µM (active).

**Q.** Which Potency does the source give for `Cc1ccc(CN2CC(C(=O)N3CCN(S(=O)(=O)c4ccccc4)CC3)CC2=O)cc1` (configuration not stated) here?
**A.** Its Potency is “inactive”.

**Q.** With `Cc1cc(C)c(C=NNc2nc3c([nH]2)c(=O)n(C)c(=O)n3C)c(C)c1` as the compound, how does the Potency read?
**A.** The Potency was “inactive”.

**Q.** For `O=C(N/N=C/c1c[nH]c2ccccc12)c1ccccc1O`, which Potency is on record?
**A.** Its Potency is “inactive”.

**Q.** With `O=C(CC(O)(C(F)(F)F)C(F)(F)F)Nc1ccc(Cl)c(Cl)c1` as the compound, how does the Potency read?
**A.** The Potency was 5.01 µM (active).

**Q.** Which Potency does the source give for `CC(NC(=O)c1ccccc1)C(=O)Nc1ccccc1` (configuration not stated) here?
**A.** The Potency was “inactive”.

**Q.** For `CC(=O)c1c(C)[nH]c(C(=O)OCC(=O)Nc2sc3c(c2C#N)CCCC3)c1C`, which Potency is on record?
**A.** The Potency was 12.6 µM (active).

**Q.** Which Potency does the source give for `O=C1/C(=C/c2ccc3c(c2)OCO3)CCC/C1=C\c1ccc2c(c1)OCO2` here?
**A.** Its Potency is “inactive”.

**Q.** For `O=C(Nc1cc(-c2nn(CC(=O)N3CCCCC3)c(=O)c3ccccc23)ccc1N1CCOCC1)c1ccc(Cl)cc1`, which Potency is on record?
**A.** The Potency was “inactive”.

**Q.** Which Potency does the source give for `CC(=O)c1c(C)[nH]c(C(=O)OCC(=O)Nc2cc(S(=O)(=O)N3CCCCC3)ccc2C)c1C` here?
**A.** The Potency was “inactive”.

**Q.** For `COc1ccc(S(=O)(=O)N2CCN(CC(=O)NCC3(N4CCOCC4)CCCCC3)CC2)cc1`, which Potency is on record?
**A.** Its Potency is “inactive”.

**Q.** With `CCOc1ccc2[nH]c(C(=O)N/N=C/c3cccc(OC)c3OC)cc2c1` as the compound, how does the Potency read?
**A.** Its Potency is 12.6 µM (active).

**Q.** With `CN(C)CCCN(C(=O)c1ccc(S(=O)(=O)N2CCCCCC2)cc1)c1nc2cc3c(cc2s1)OCCO3` as the compound, how does the Potency read?
**A.** The Potency was “inactive”.

**Q.** With `COc1cccc(CNC(=O)COc2cc(O)c3c(c2)OC(C)(C)CC3=O)c1` as the compound, how does the Potency read?
**A.** Its Potency is 5.01 µM (active).

**Q.** For `Cc1ccc(CNC(=O)c2ccc3c(c2)S(=O)(=O)c2ccccc2C3=O)cc1`, which Potency is on record?
**A.** Its Potency is “inactive”.

**Q.** For `COc1ccc(S(=O)(=O)N2CCCC2CNC(=O)C(=O)NC2CC2)cc1` (configuration not stated), which Potency is on record?
**A.** The Potency was “inactive”.

**Q.** For `Cc1ccc(NC(=O)CC(=O)Nc2ccc(C)cc2)cc1`, which Potency is on record?
**A.** Its Potency is “inactive”.

**Q.** With `O=C(CCl)Nc1ccc(Sc2ccc(NC(=O)CCl)cc2)cc1` as the compound, how does the Potency read?
**A.** The Potency was 3.98 µM (active).

**Q.** Which activity change, negative = inhibition does the source give for `O=C(Cc1ccc(NC(=O)C2CCCN(C(=O)CCc3ccccc3)C2)cc1)Nc1ccc(C(=O)N2CCOCC2)cc1` (configuration not stated) here?
**A.** Its activity change, negative = inhibition is -13.7% [at 8.37 µM].

**Q.** With `COc1cc2cc(C(=O)N/N=C/c3cccc(OC)c3OC)[nH]c2cc1OC` as the compound, how does the Potency read?
**A.** The Potency was “inactive”.

**Q.** With `CCOC(=O)C(C)N(c1ccccc1Cl)S(C)(=O)=O` (configuration not stated) as the compound, how does the Potency read?
**A.** The Potency was “inactive”.

**Q.** For `CCNC(=O)N1c2ccccc2Sc2ccccc21`, which Potency is on record?
**A.** The Potency was “inactive”.

**Q.** With `COc1cc2[nH]c(O)c(C=O)c2cc1OC` as the compound, how does the Potency read?
**A.** The Potency was “inactive”.

**Q.** With `COc1ccc2[nH]c3c(c2c1)CCN1C(=O)C(CC(=O)NCCc2ccccn2)C[C@H](C(=O)N2CCOCC2)[C@@]31C` (some centres not stated) as the compound, how does the Potency read?
**A.** Its Potency is “inactive”.

**Q.** Which Potency does the source give for `COc1cccc(NC(=S)NCc2ccco2)c1` here?
**A.** The Potency was “inactive”.

**Q.** For `CC(=O)c1ccc(NC(=O)C2CCCN2S(=O)(=O)c2cccs2)cc1` (configuration not stated), which Potency is on record?
**A.** The Potency was “inactive”.

**Q.** For `CC(=O)Nc1ccc(S(=O)(=O)N2CCN(S(=O)(=O)c3cccs3)CC2)cc1`, which Potency is on record?
**A.** Its Potency is “inactive”.

From PubChem BioAssay AID651820 (National Center for Advancing Translational Sciences (NCATS), 2012)
